PubChem BioAssay (EPA / NIEHS)
Values joined by “and” are separate entries in the source; they are usually repeats but may differ in a detail not shown here. Identical values can stand only once. Inconclusive results are not listed. Active and inactive are the calls of the source. Rule for the calls, unless noted: active = hit-call score of the fitted dose curve at least 0.9, where 1 is the maximum; inconclusive = response in the unintended direction; inactive = score below 0.9.

What was measured:
[1] = tested on: frog Estrogen Receptor (ER), gene 398734; assay: ATG_frER1_XSP2: Attagene TRANS-FACTORIAL Multi-Species (XSP2) HepG2 Assay for frog Estrogen Receptor (ER) (AID 2283821);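 note: hits raise reporter mRNA above DMSO baseline so potency means agonist or activator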
Procedure, shortened: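 Gain-of-signal mRNA reporter assay, HepG2 human liver cells, 24 h dosing; transcripts read by fluorescent RT-PCR fragment analysis, DMSO as negative control.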

[2] = tested on: zebrafish Estrogen Receptor (ER2b), gene 317733; assay: ATG_zfER2b_XSP2: Attagene TRANS-FACTORIAL Multi-Species (XSP2) HepG2 Assay for zebrafish Estrogen Receptor (ER2b) (AID 2283823);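 note: fitted upward as reporter gain over DMSO so potency reflects activation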
Procedure, shortened: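 In this multiplexed trans-activation format, HepG2 cells expressing exogenous NR-Gal4 fusions drive GAL4-UAS reporters. Exposure lasts 24 h, and reporter mRNA induction is read by RT-PCR with capillary electrophoresis detection.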

[3] = tested on: frog Estrogen Receptor (ER2), gene 100174814; assay: ATG_frER2_XSP2: Attagene TRANS-FACTORIAL Multi-Species (XSP2) HepG2 Assay for frog Estrogen Receptor (ER2) (AID 2283828)
Procedure, shortened: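 Induction of reporter mRNA, baseline set by DMSO, is the endpoint. The panel was run in transfected HepG2 cells over 24 h, with 3 nM 6-alpha-fluorotestosterone and 1.5 nM norgestrel present to stimulate androgen receptor.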

[4] = target: Peroxisome proliferator-activated receptor gamma (Homo sapiens) (UniProt P37231); assay: ATG_hPPARg_XSP2: Attagene TRANS-FACTORIAL Multi-Species (XSP2) HepG2 Assay for human Peroxisome Proliferator-activated Receptor gamma (PPARg) (AID 2283829);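 note: actives raise reporter mRNA above DMSO so AC50 reflects PPARg activation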
Procedure, shortened: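 Multiplexed transactivation in transfected HepG2 liver cells. Gal4-chimeric receptor activity reported as induced reporter transcript after 24 h.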

[5] = target: Nuclear receptor subfamily 1 group I member 2 (Mus musculus) (UniProt O54915); assay: ATG_mPXR_XSP2: Attagene TRANS-FACTORIAL Multi-Species (XSP1) HepG2 Assay for mouse Pregnane X Receptor (PXR) (AID 2283831)
Procedure, shortened: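 Human liver HepG2 cells expressing exogenous receptor-GAL4 chimeras were exposed to test chemicals for 24 h. Induction of reporter mRNA was scored as gain of fluorescence signal over DMSO controls.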

[6] = tested on: zebrafish Peroxisome Proliferator-activated Receptor gamma (PPARg), gene 557037; assay: ATG_zfPPARg_XSP2: Attagene TRANS-FACTORIAL Multi-Species (XSP2) HepG2 Assay for zebrafish Peroxisome Proliferator-activated Receptor gamma (PPARg) (AID 2283833);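 note: reporter mRNA from a zebrafish PPARg GAL4 chimera measured by RT-PCR and capillary electrophoresis; actives increase reporter signal over DMSO so AC50 reflects activation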
Procedure, shortened: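 Cell-based transactivation of a chimeric zebrafish PPARg-GAL4 receptor was assessed in transiently transfected HepG2 cells after 24 h of treatment. Reporter mRNA induction, detected fluorescently after RT-PCR, was analysed in the positive direction against DMSO.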

[7] = tested on: turtle Thyroid Hormone Receptor, alpha (TRa), gene 101949057; assay: ATG_trTRa_XSP2: Attagene TRANS-FACTORIAL Multi-Species (XSP1) HepG2 Assay for turtle Thyroid Hormone Receptor, alpha (TRa) (AID 2283834);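 note: hits raise reporter mRNA over the DMSO baseline so AC50 marks activators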
Procedure, shortened: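 Gain-of-signal reporter transcription measured in transiently transfected HepG2 at 24 h post-dose. Fluorescent RT-PCR products were resolved by capillary electrophoresis and compared with DMSO vehicle.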

[8] = ATG_M_61_XSP2: Attagene TRANS-FACTORIAL Multi-Species (XSP2) HepG2 Assay for M61 Transcription Factor (Internal Marker) (AID 2283835; active = hit-call score of the fitted dose curve at least 0.9, where 1 is the maximum; inactive = score below 0.9;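 note: reporter mRNA of an internal background marker read by RT-PCR and capillary electrophoresis; active means a rise in signal above the DMSO baseline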)
Procedure, shortened: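 Signal was mRNA induction detected as fluorescence after RT-PCR and capillary electrophoresis, analysed in the gain direction with DMSO as baseline. HepG2 cells transiently carrying reporter constructs received chemicals for 24 h.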

[9] = target: zebrafish Thyroid Hormone Receptor beta (TRb), thrb (gene 30607) (UniProt Q9PVE4); assay: ATG_zfTRb_XSP2: Attagene TRANS-FACTORIAL Multi-Species (XSP1) HepG2 Assay for zebrafish Thyroid Hormone Receptor beta (TRb) (AID 2283836)
Procedure, shortened: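 Transfect HepG2 with multiple reporter transcription units, dose chemical, incubate 24 h. Isolate RNA, reverse-transcribe, amplify and fluorescently label reporter sequences, digest with HpaI, then resolve by capillary electrophoresis. Positive direction fitted against DMSO.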

[10] = ATG_XTT_Cytotoxicity_XSP2: Cytotoxicity Assessment in the Attagene TRANS-FACTORIAL Multi-Species (XSP2) HepG2 Assay (AID 2283837)
Procedure, shortened: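 XTT-based cell number read-out in human HepG2 liver cells carrying transfected reporter units, measured 24 h after chemical dosing. Activity is signal loss versus DMSO baseline.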

[11] = target: human Thyroid hormone Receptor alpha (TRa), THRA (gene 7067) (UniProt P10827); assay: ATG_hTRa_XSP2: Attagene TRANS-FACTORIAL Multi-Species (XSP2) HepG2 Assay for human Thyroid hormone Receptor alpha (TRa) (AID 2283838)
Procedure, shortened: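 Reporter transcripts were read by RT-PCR with fluorescent primer extension, HpaI digestion and capillary electrophoresis. These came from HepG2 cells carrying multiplexed TRa-Gal4 TRANS constructs, harvested 24 hours after dosing. The medium also held 6-alpha-fluorotestosterone (3 nM) and norgestrel (1.5 nM), and increases were fitted against DMSO.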

[12] = target: frog Thyroid hormone Receptor alpha (TRa), thra-a (gene 397942) (UniProt P15204); assay: ATG_frTRa_XSP2: Attagene TRANS-FACTORIAL Multi-Species (XSP2) HepG2 Assay for frog Thyroid hormone Receptor alpha (TRa) (AID 2283839)
Procedure, shortened: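 Frog thyroid receptor alpha was tested as an exogenous NR-Gal4 fusion in transiently transfected HepG2 cells. After 24 h chemical treatment, reporter mRNA induction was quantified by RT-PCR and capillary electrophoresis, with gain-of-signal analysed relative to DMSO.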

[13] = target: human Thyroid hormone Receptor beta (TRb), THRB (gene 7068) (UniProt P10828); assay: ATG_hTRb_XSP2: Attagene TRANS-FACTORIAL Multi-Species (XSP2) HepG2 Assay for human Thyroid hormone Receptor beta (TRb) (AID 2283840);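 note: actives raise reporter mRNA so potency reflects agonist-like gain of signal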
Procedure, shortened: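 In this cell-based multiplex, HepG2 liver cells carrying transfected GAL4-UAS reporter constructs are exposed to chemical for 24 hours, then reporter transcripts are measured by RT-PCR with capillary electrophoresis, scored as gain of signal against DMSO.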

SERPINA7 (gene 6906) = assay: CCTE_GLTED_hTBG: CCTE's human Thyroxine-binding Globulin (TBG) Inhibition Assay, Great Lakes Toxicology and Ecology Division (GLTED) Lab (AID 2284343);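 note: active chemicals lower fluorescence versus DMSO baseline by displacing probe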
Procedure, shortened: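 Human thyroxine-binding globulin was exposed to each chemical for 2 hours, during which the ANSA probe could be displaced. Fluorescence was then measured at 380/475 nm, and loss of signal was analysed relative to DMSO.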

TTR (gene 7276) = assay: CCTE_GLTED_hTTR_0.125uM: CCTE's human Transthyretin (hTTR) Inhibition Assay, with 0.125uM TTR, Great Lakes Toxicology and Ecology Division (GLTED) Lab (AID 2284431; active = hit-call score of the fitted dose curve at least 0.9, where 1 is the maximum; inactive = score below 0.9;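 note: hits lower the fluorescence signal relative to DMSO baseline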)
Procedure, shortened: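 Probe-displacement format: chemicals competing for the T4 site release ANSA from 0.125uM TTR during a 2 h incubation, measured by fluorescence at 380 excitation and 475 emission.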

Caspase-3 (Homo sapiens) = Caspase-3 (Homo sapiens) (UniProt P42574); assay: NVS_ENZ_hCASP3: NovaScreen (NVS) Enzymatic Assay for human Caspase 3 (CASP3) (AID 2283139)
Procedure, shortened: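 Single-concentration screening at 25 uM in duplicate, with concentration-response follow-up to a 50 uM maximum for chemicals passing the threshold. Caspase-3 (human, E. coli-expressed) activity was read as substrate fluorescence after 1 h, with loss of signal relative to DMSO.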

[14] = target: human Phosphodiesterase 5 (PDE5), PDE5A (gene 8654) (UniProt O76074); assay: NVS_ENZ_hPDE5: NovaScreen (NVS) Enzymatic Assay for human Phosphodiesterase 5 (PDE5) (AID 2283194)
Procedure, shortened: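 Screening began in duplicate at 25 uM, with actives taken into concentration-response. Enzyme activity of recombinant PDE5 toward its substrate was measured at 1 h by fluorescence mobility-shift detection, relative to DMSO controls.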

[15] = target: human Norepinephrine Transporter (NET), SLC6A2 (gene 6530) (UniProt P23975); assay: NVS_TR_hNET: NovaScreen (NVS) Transporter Assay for human Norepinephrine Transporter (NET) (AID 2283377);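 note: cell-free membrane protein extracted from CHO cells expressing human NET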
Procedure, shortened: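 In this cell-free binding screen, chemicals at 25 uM (duplicate) compete with a radioligand for CHO-derived human NET over 1 hour, with filter-based radiodetection.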

[16] = read-out: Tumor necrosis factor receptor superfamily member 6 (Homo sapiens) (UniProt P25445); assay: LTEA_HepaRG_FAS: Life Technologies and Expression Analysis (LTEA) Assay for Fas cell surface death receptor (FAS) using HepaRG (AID 2283447; active = hit-call score of the fitted dose curve at least 0.9, where 1 is the maximum; inactive = score below 0.9); details: mRNA level, 48 h; actives raise or lower the signal
Procedure, shortened: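 Differentiated human HepaRG cells, pre-cultured 48 h, were exposed in duplicate for 48 h to 8-point half-log concentrations (top 100 uM, 0.5% DMSO) in serum-free induction medium; FAS mRNA measured by qRT-PCR, normalized to ACTB/GAPDH/POLR2A, bidirectional fit versus DMSO.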

[17] = read-out: Fatty acid synthase (Homo sapiens) (UniProt P49327); assay: LTEA_HepaRG_FASN: Life Technologies and Expression Analysis (LTEA) Assay for Fatty Acid Synthase (FASN) using HepaRG (AID 2283448; active = hit-call score of the fitted dose curve at least 0.9, where 1 is the maximum; inactive = score below 0.9); details: mRNA level, 48 h; actives raise or lower the signal
Procedure, shortened: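 Cells were plated, cultured 48 h, switched to serum-free induction medium, then dosed in duplicate (max 100 uM, half-log dilutions, 0.5% DMSO) for 48 h. RNA was then isolated and FASN quantified by qRT-PCR.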

Chain of Nuclear receptor subfamily 1 group I member 2 (Mus musculus) (O54915 whole entry, looked up, the tested form may be a part): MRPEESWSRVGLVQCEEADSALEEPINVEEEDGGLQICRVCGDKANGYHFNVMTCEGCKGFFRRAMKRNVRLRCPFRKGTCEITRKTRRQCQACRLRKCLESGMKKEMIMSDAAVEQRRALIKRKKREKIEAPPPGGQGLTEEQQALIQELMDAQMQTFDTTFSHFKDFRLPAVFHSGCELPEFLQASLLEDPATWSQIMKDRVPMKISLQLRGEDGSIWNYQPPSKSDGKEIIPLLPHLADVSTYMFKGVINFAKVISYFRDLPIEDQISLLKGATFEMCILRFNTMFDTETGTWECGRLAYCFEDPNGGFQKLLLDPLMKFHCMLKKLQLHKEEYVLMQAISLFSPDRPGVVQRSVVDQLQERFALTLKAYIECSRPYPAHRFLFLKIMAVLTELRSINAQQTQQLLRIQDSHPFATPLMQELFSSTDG
Chain of human Thyroid hormone Receptor beta (TRb), THRB (gene 7068) (P10828 whole entry, looked up, the tested form may be a part): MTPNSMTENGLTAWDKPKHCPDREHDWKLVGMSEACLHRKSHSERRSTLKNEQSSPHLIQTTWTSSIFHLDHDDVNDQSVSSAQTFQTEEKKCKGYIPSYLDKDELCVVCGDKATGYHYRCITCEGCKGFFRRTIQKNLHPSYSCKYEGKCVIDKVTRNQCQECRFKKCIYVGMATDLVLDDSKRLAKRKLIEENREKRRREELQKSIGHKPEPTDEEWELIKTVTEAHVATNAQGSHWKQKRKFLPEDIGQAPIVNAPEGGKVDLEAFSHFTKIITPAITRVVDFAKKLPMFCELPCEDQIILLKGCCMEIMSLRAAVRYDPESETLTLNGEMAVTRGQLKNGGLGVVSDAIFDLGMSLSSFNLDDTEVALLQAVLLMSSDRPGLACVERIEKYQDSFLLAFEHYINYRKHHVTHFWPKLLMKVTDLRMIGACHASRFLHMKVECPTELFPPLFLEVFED
Chain of Peroxisome proliferator-activated receptor gamma (Homo sapiens) (P37231 whole entry, looked up, the tested form may be a part): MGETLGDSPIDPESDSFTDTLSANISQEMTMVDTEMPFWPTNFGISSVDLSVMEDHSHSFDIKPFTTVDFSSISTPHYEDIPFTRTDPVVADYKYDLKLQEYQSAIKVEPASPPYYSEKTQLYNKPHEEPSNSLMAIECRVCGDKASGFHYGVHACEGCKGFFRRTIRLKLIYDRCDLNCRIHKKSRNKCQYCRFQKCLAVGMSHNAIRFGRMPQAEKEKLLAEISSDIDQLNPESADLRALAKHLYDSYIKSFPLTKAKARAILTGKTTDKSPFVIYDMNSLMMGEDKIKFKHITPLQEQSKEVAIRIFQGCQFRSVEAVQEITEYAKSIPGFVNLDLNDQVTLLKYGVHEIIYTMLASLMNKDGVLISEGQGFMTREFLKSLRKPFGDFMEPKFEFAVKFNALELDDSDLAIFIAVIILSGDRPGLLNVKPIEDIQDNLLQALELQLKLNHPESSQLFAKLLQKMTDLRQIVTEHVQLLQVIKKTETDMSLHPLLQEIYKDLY
Chain of human Thyroid hormone Receptor alpha (TRa), THRA (gene 7067) (P10827 whole entry, looked up, the tested form may be a part): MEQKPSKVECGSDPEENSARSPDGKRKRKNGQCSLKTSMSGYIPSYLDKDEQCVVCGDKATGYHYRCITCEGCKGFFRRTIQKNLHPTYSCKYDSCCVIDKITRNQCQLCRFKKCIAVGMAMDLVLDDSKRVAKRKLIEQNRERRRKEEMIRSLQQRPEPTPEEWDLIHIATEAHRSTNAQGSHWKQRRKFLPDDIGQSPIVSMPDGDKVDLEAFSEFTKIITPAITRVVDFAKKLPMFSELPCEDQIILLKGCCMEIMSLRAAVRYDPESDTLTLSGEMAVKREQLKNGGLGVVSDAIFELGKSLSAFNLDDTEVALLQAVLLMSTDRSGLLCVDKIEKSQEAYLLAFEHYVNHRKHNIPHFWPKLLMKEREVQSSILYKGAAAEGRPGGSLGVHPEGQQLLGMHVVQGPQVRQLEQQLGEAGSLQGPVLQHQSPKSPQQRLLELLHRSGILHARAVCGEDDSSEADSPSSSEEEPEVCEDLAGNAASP
Chain of Caspase-3 (Homo sapiens) (P42574 whole entry, looked up): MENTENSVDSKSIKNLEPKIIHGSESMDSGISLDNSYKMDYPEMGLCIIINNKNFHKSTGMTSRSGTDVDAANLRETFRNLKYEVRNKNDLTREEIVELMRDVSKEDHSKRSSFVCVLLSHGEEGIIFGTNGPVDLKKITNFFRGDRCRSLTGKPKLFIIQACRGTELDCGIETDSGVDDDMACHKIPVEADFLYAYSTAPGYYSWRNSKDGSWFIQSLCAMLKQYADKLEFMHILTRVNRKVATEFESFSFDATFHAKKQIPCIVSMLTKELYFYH
Chain of Fatty acid synthase (Homo sapiens) (P49327 whole entry, looked up): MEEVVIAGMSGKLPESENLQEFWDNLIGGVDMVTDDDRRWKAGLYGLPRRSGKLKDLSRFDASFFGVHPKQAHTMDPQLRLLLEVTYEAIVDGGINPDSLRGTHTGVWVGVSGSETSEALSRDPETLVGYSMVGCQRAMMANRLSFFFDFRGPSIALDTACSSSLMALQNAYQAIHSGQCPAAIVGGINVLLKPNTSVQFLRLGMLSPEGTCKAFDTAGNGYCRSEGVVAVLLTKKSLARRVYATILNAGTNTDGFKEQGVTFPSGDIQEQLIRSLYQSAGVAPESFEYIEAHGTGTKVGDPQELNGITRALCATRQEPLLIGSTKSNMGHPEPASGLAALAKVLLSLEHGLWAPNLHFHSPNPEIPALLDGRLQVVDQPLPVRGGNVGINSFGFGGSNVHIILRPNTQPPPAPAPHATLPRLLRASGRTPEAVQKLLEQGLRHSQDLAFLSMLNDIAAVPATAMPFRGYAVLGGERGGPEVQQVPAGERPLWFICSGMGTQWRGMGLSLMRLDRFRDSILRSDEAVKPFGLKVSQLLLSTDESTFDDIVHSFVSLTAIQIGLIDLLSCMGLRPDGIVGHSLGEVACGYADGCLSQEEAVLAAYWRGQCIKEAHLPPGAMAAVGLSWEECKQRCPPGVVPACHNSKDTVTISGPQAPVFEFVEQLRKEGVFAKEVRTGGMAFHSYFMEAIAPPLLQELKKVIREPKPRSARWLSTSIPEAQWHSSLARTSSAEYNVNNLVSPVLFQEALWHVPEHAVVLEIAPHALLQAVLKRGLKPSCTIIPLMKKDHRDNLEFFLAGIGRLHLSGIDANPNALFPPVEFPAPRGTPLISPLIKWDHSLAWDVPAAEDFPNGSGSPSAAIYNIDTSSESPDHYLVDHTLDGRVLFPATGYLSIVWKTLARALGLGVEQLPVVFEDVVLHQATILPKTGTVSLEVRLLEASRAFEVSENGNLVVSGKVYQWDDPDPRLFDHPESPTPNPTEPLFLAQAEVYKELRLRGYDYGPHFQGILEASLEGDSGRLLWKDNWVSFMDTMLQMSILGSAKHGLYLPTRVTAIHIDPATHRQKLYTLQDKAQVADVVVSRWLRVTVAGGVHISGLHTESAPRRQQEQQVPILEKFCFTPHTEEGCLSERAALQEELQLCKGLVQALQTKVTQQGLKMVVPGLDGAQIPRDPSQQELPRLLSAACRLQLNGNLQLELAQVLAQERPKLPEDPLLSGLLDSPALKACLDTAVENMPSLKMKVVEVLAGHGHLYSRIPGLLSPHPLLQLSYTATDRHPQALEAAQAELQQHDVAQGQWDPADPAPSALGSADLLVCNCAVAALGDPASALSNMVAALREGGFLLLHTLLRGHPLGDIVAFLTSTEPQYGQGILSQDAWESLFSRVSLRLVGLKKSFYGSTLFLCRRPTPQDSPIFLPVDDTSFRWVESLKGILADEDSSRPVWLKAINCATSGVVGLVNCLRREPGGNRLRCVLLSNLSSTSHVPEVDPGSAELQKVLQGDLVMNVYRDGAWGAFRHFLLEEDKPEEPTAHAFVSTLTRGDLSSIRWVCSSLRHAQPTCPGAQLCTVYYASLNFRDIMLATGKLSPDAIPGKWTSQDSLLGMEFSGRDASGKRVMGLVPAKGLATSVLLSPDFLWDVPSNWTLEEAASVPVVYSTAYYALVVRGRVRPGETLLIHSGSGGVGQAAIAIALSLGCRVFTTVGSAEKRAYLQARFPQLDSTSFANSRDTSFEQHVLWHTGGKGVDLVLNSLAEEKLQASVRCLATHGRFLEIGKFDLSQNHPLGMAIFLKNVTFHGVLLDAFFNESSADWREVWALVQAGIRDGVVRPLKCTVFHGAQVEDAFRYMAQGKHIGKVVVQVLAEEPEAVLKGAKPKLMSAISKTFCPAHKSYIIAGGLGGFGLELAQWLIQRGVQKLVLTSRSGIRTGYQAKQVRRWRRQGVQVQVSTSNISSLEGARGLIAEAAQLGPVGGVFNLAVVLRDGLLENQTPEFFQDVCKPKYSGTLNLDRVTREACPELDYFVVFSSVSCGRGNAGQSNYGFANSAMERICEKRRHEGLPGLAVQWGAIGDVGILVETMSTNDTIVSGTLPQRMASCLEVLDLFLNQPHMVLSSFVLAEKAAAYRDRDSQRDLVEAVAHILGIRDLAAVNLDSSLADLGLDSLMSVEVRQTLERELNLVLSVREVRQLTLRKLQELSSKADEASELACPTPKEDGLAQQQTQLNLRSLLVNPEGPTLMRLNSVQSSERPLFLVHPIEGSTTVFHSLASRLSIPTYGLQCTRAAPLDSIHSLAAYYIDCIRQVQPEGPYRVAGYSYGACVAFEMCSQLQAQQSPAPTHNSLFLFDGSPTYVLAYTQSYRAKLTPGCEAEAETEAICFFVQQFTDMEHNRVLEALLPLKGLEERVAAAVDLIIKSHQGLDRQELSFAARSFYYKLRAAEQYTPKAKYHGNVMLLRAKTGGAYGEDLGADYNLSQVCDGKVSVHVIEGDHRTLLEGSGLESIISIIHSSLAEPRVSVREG
Chain of zebrafish Thyroid Hormone Receptor beta (TRb), thrb (gene 30607) (Q9PVE4 whole entry, looked up): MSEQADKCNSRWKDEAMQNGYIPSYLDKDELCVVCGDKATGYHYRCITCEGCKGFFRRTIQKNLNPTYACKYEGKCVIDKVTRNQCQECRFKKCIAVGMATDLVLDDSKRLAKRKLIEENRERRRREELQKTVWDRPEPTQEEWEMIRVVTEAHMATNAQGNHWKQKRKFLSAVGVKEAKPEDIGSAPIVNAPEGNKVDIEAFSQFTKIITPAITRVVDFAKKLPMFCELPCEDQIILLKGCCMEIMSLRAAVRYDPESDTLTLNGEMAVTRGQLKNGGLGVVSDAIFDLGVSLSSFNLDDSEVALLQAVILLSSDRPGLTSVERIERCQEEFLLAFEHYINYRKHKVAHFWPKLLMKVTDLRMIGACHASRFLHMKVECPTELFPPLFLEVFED

Row | SMILES | AC50 [1] | AC50 [2] | AC50 [3] | AC50 [4] | outcome [5] | outcome [6] | outcome [7] | outcome [8] | outcome [9] | outcome [10] | outcome [11] | outcome [12] | outcome [13] | AC50 (SERPINA7 (gene 6906)) | AC50 (TTR (gene 7276)) | outcome (Caspase-3 (Homo sapiens)) | outcome [14] | outcome [15] | outcome [16] | outcome [17]
1 | Cc1cc(O)cc(C)c1Cl | 66.8 µM (active) and 26.3 µM (active) | 68.1 µM (active) and 34.5 µM (active) | 29.3 µM (active) and 19.5 µM (active) | 48.2 µM (active) and 63.3 µM (active) | inactive | inactive | inactive | inactive | inactive | inactive | inactive | inactive | inactive | 22.3 µM (active) | 7.71 µM (active) |  |  |  |  | 
2 | CCC(C)=NO |  |  |  |  |  |  |  |  |  |  |  |  |  |  |  | inactive | inactive | inactive | inactive | inactive
